From PubChem BioAssay
Sampled rows, rich in hits. Any-hit rate of the full collection: about 3.7%.
PLK1 PBD block – qHTS for Inhibitors of PLK1-PDB (polo-like kinase 1 - polo-box domain): Primary Screen; Plk1 PBD binding of FITC phosphopeptide, fluorescence polarization; Potency, µM, for the others: max response, negative = inhibition, actives largely listed as inhibitors; Serine/threonine-protein kinase PLK1 (Homo sapiens), P53350; 360,000 compounds, 2.8% hits; AID 720504, 2013; note: potency is the fitted concentration of half-maximal effect; series mostly up to about 57 µM; % is set by controls: 0 for no effect and ±100 for the full control effect; nearly all actives have a fitted effect of over 65% in size
Target sequence (P53350 whole entry, looked up, the tested form may be a part): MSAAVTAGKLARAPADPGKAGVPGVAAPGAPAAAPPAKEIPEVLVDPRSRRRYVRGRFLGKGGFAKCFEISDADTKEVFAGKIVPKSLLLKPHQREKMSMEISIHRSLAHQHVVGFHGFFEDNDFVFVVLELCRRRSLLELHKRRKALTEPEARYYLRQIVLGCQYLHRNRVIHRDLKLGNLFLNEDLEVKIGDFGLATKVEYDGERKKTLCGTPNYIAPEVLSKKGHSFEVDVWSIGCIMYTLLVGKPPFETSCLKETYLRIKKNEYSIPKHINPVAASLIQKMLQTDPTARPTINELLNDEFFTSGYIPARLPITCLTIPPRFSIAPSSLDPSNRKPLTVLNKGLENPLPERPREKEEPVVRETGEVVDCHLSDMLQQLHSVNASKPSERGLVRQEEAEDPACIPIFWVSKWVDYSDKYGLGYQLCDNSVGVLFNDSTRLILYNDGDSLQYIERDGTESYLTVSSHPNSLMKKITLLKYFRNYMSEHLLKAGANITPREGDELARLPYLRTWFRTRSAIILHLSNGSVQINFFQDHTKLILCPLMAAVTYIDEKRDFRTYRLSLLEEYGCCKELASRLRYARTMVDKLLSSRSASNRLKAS
FEN1 inh-1 – qHTS Assay for the Inhibitors of Human Flap endonuclease 1 (FEN1) | P39748 | Recombinant FEN1 flap cleavage, fluorescence, 15 min | Potency, µM (doses to about 114 µM), for inactives: at the highest dose activity change, negative = inhibition, most hits filed as inhibitors | 390,000 compounds, 0.35% hits; note: potency is the fitted concentration of half-maximal effect; % is set by controls: 0 for no effect and ±100 for the full control effect; nearly all actives have a fitted effect of over 65% in size
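Enzyme 10 nM, 15 min RT preincubation with compound; start with substrate 50 nM final; reads at 0 and 15 min; qHTS titration, four-parameter Hill fit.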
VDR inh – Inhibitors of the vitamin D receptor (VDR): qHTS. VDR-SRC2-3 peptide fluorescence polarization, 2 h. Potency, µM, for inactives: max response, negative = inhibition, hits mostly inhibitors. 400,000 compounds, 0.93% hits; note: potency is the fitted concentration of half-maximal effect; % is set by controls: 0 for no effect and ±100 for the full control effect
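VDR–SRC2-3 interaction, FP format. Cmpds 23 nl via pintool, brief spin, 2 h ambient incubation.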
TCR activator – Activators of T cell receptors: qHTS campaign; primary human leukocytes, anti-CD3, IL-2 HTRF, 48 h; Potency, µM (series often up to 9.22 µM), for inactives: at the top dose activation of IL-2 secretion, most hits filed as activators; 330,000 tested, under 10 active; note: % of control where 0% means no effect
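Human primary leukocytes + a-CD3 beads + cpd, 48 hr; IL-2 in supernatant by HTRF (ex 320nm / em 665nm). No co-stimulatory signal supplied.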
PI5P4K alpha inh – qHTS for Inhibitors of phosphatidylinositol 5-phosphate 4-kinase (PI5P4K); 330,000 compounds, 1.2% hits; PI5P4Kalpha enzyme, ADP-Glo luminescence, 60 min; stronger effect = lower value; max response, %; AID 652105, 2013; Phosphatidylinositol 5-phosphate 4-kinase type-2 alpha (Homo sapiens), P48426; active = max response of -50% or lower; inconclusive = between -30% and -50%; inactive = -30% or higher; note: value at the top dose of about 77 µM; % is set by controls: 0 for no effect and ±100 for the full control effect
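PI5P4Kalpha ADP-Glo assay; 5 microM ATP final; 60 min RT reaction; HEPES pH 7.4/EGTA/CHAPS, 5% DMSO; controls lacking substrate or enzyme; luminescent end-point.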
WRN inhibitor – qHTS for Inhibitors of WRN Helicase; WRN helicase unwinding, fluorescent forked duplex, kinetic; 360,000 compounds, 0.46% hits; Potency, µM (doses to about 114 µM), without a hit: at the top dose activity change, negative = inhibition, most hits filed as inhibitors; Bifunctional 3'-5' exonuclease/ATP-dependent helicase WRN (Homo sapiens), Q14191; AID 651768, 2012; note: potency is the fitted concentration of half-maximal effect; % is set by controls: 0 for no effect and ±100 for the full control effect; nearly all actives have a fitted effect of over 55% in size
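Screening of the MLSMR collection measured strand separation of a quenched forked DNA duplex (100 nM) by 20 nM WRN with 2 mM ATP, all final. Compounds were preincubated with enzyme 15 min at room temperature.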
FEN1 inh-2 – qHTS Assay for the Inhibitors of FEN1: Confirmatory Assay for Cherry-picked Compounds. shares compounds with FEN1 inh-1. FEN1 flap cleavage, TAMRA/BHQ2 fluorogenic DNA substrate. Potency, µM, actives largely listed as inhibitors. 880 compounds, 79% hits; note: potency is the fitted concentration of half-maximal effect; nearly all actives have a fitted effect of over 60% in size
Starred values were filed as active, the others as inactive; i = inactive; ? = inconclusive; nt = not tested or not shown; [ ] = remark or other dose. Unless noted, calls come from the whole dose curve; as a rule, active = well fitted curve in the direction sought with a large enough effect; inconclusive = small, poorly fitted or top-dose-only effect, or another doubt; inactive = no such curve, though single readings can be large; an effect the other way counts as inactive or inconclusive.

SMILES	PLK1 PBD block	FEN1 inh-1	VDR inh	TCR activator	PI5P4K alpha inh	WRN inhibitor	FEN1 inh-2
COc1cc(C)c2c(c1C=O)Oc1c(c(C)c(O)c3c1C(O)OC3=O)OC2=O (stereo unspecified)	-24%	?	45µM*	4%	-64*	50µM*	76*
CC(=O)c1ccc(-n2c(CCC(=O)O)ccc2-c2cccs2)cc1	-8%	10%	?	-2%	nt	-8%	nt
O=C(NCCc1cccs1)c1ccc(Cn2c(SCc3ccccc3)nc3cccnc32)cc1	nt	5%	9%	nt	nt	nt	nt
Cc1ccc(NC(=O)/C(=C/c2cccs2)NC(=O)c2ccco2)cc1	0%	-5%	-14%	-10%[46.1 µM]	-12	i	nt
O=C(COC(=O)c1ccc([N+](=O)[O-])o1)NC1CCS(=O)(=O)C1 (stereo unspecified)	-11%	?	-8%	-2%[46.1 µM]	0	-19%[57.1 µM]	7.6*
O=C(/C=C/c1ccco1)NC(=S)Nc1ccc(C(=O)O)cc1	?	40µM*	-10%	0%	-79*	?	30*
CCC(=O)Oc1oc(-c2ccccc2)nc1C=Nc1ccc(C)cc1	-7%	-1%	-10%	-3%	3	-2%	nt
NNC(=O)c1oc2nc(-c3ccco3)cc(-c3ccco3)c2c1N	3%	50µM*	1%	5%	-26	?	38*
CN(C)CCCNc1cc(-c2ccccc2)nc2cc(-c3cccc(F)c3)nn12	-15%	?	-16%	2%	0	-1%[11.6 µM]	48*
O=C(O)C1CCC[C@@H]2[C@@H]3CC(CN12)[C@@H]1CCCCN1C3 (stereo partly specified)	nt	nt	-4%	nt	nt	nt	nt
Nn1cnnc1N/N=C\c1ccc(-c2ccccc2[N+](=O)[O-])o1	-18%	-10%	?	1%[46.1 µM]	-3	-19%	?
Cc1ccc(Cn2c(CCNC(=O)c3cccc(C)c3)nc3ccccc32)cc1	nt	-22%	-6%	nt	nt	nt	nt
O=c1c(=O)n(-c2ccccc2)ccn1Cc1cccc(C(F)(F)F)c1	nt	2%	8%	nt	nt	nt	nt
CN(CC(=O)O)c1ccc(C=O)cc1	nt	-10%	nt	nt	nt	nt	nt
CCOC(=O)c1c(NC(C)=O)sc2c(OCCN(CC)CC)c(Br)ccc12	2%	?	-9%	-2%	-4	24%	nt
CN(c1ccccc1)c1ccc(/C=C(/CCC(=O)O)c2nc3ccccc3s2)cc1[N+](=O)[O-]	?	50µM*	-14%	-5%	?	?	67*
Cc1ccccc1NC(=O)CN1C(=O)CCn2nc(-c3cccn3C)cc21	nt	-6%	12%	nt	nt	nt	nt
NS(=O)(=O)c1ccc(-c2ccc(/C=C3\SC(=S)N(C4CCS(=O)(=O)C4)C3=O)o2)cc1 (stereo unspecified)	5%	-20%	?	-2%	-10	-9%	nt
O=[N+]([O-])c1ccc2c([N+](=O)[O-])ccc3c2c1CC3	?	nt	nt	nt	-74*	0%[11.6 µM]	?
Cc1cccc(OCCC(=O)NO)c1	nt	31%	nt	nt	nt	nt	nt
CCN1/C(=C/c2ccc3cc(C)ccc3[n+]2CC)Sc2cc(C)ccc21	5%	?	1%	12%	-19	50µM*	7.6*
COc1ccc(C(=O)Nc2cccc(-c3cn4ccsc4n3)c2)c(OC)c1	nt	-20%	-7%	nt	nt	nt	nt
CC1=NC(Nc2nc(C)c3ccccc3n2)=NC(C)(C)C1	-6%	40µM*	0%	-1%	-10	43%[57.1 µM]	48*
CN(Cc1cccs1)c1ncnc2ccc(-c3ccc4cn(C)nc4c3)cc12	nt	nt	nt	nt	nt	nt	67*
CC(=O)Nc1ccc(NC(=O)c2oc3ccc4c(c3c2C)C(=O)CC(C)(C)O4)cc1	nt	1%	5%	nt	nt	nt	nt
SMILES	PLK1 PBD block	FEN1 inh-1	VDR inh	TCR activator	PI5P4K alpha inh	WRN inhibitor	FEN1 inh-2
O=C1NC(=O)/C(=C/c2ccc(-c3cccc([N+](=O)[O-])c3)o2)S1	?	?	-2%	nt	-51*	32µM*	?
O=C(COC(=O)c1ccc([N+](=O)[O-])s1)NCc1ccc(F)cc1	3%	-10%	12%	6%[46.1 µM]	-4	-5%[11.6 µM]	6.7*
Cc1[nH]c2ccccc2c1/C=C/c1cc[n+](C)cc1	60%	?	3%	16%	-2	-21%[57.1 µM]	?
CCOC(=O)N1CCc2c(sc3c2c(=O)n(CCc2ccccc2)c(=O)n3Cc2c(F)cccc2Cl)C1	nt	18%	-4%	nt	nt	nt	nt
Cc1ccc2nc3[nH]c(=O)[nH]c(=O)c3c(N)c2c1	0%	?	45%	-9%	-4	-6%	60*
CCOC(=O)c1sc2cccc(F)c2c1S(=O)(=O)N1CCN(c2cccc(Cl)c2)CC1	nt	-1%	-1%	nt	nt	nt	nt
O=C(N/N=C/c1ccoc1)c1cc(O)cc(O)c1	?	?	0%	2%	-71*	20µM*	67*
COc1ccc(NC(=O)CSc2nc3[nH]c(=O)cc(O)c3s2)cc1OC	-13%	-3%	-21%	1%	-6	-25%	nt
COc1ccc(C2CC(=O)c3cc(OC)ccc3O2)cc1 (stereo unspecified)	4%	-6%	-3%	5%	0	1%	nt
CCCCN(CC)CCNC(=O)c1cc2c(-c3ccc(Cl)cc3)nn(C)c2s1	-2%	45µM*	-1%	-7%	8	88%	38*
CCOC(=O)c1ccc(N/C(=N\S(=O)(=O)c2ccccc2C)c2ccccc2)cc1	-7%	-22%	15%	6%	-3	-17%	nt
NC(=O)C1CCN(C2=C(NS(=O)(=O)c3ccc(Cl)cc3)C(=O)c3ccccc3C2=O)CC1	-13%	3%	-9%	-5%	-4	8%	nt
O=C1C=CC(=O)N1c1ccccc1N1C(=O)C=CC1=O	1.5µM*	?	3.2µM*	-6%	-89*	?	?
COc1ccccc1NC(=O)COC(=O)c1ccc([N+](=O)[O-])s1	-23%	-10%	-11%	1%	3	6%[11.6 µM]	7.6*
O=C1CN(C(=O)COC(=O)c2ccc([N+](=O)[O-])o2)c2ccccc2N1	-30%	?	-7%	0%	-8	1%[11.6 µM]	19*
Cc1ccccc1Nc1nc(N)nc(COC(=O)c2ccc([N+](=O)[O-])o2)n1	-18%	?	-5%	2%	-4	4%[11.6 µM]	21*
